In the supplement of paper PMC8728848:
About 410 targets per protein were measured; listed, in parts, are those with the strongest signals and a random draw of the rest.

Tests used:
Test in all cases: glycan array binding signal (z-score within array); higher = stronger binding
Conditions in all cases: glycan notation: IUPAC condensed, linker removed
[1] = molecular target: Fuc(a1-2)Gal(b1-3)[Fuc(a1-4)]GlcNAc(b1-2)Man(a1-3)[Fuc(a1-2)Gal(b1-3)[Fuc(a1-4)]GlcNAc(b1-2)Man(a1-3)]Man(b1-4)GlcNAc(b1-4)GlcNAc
Method in brief: (§1)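 Negative Z-scores can be read as non-binding. The Z-score is calculated within each array and then averaged across arrays of one protein sequence at different concentrations or buffers and across linkers. Arrays, 3228 in all, were curated from the Consortium for Functional Glycomics database and kept only where the protein sequence was available.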

[2] = molecular target: Fuc(a1-2)Gal(b1-3)[Fuc(a1-4)]GlcNAc(b1-2)Man(a1-6)[Fuc(a1-2)Gal(b1-3)[Fuc(a1-4)]GlcNAc(b1-2)Man(a1-3)]Man(b1-4)GlcNAc(b1-4)[Fuc(a1-6)]GlcNAc
Method in brief: as §1

[3] = molecular target: Fuc(a1-2)Gal(b1-4)GlcNAc(b1-3)Gal(b1-4)GlcNAc(b1-3)Gal(b1-4)GlcNAc
Method in brief: as §1

[4] = molecular target: Fuc(a1-2)Gal(b1-4)[Fuc(a1-3)]GlcNAc(b1-2)Man(a1-3)[Fuc(a1-2)Gal(b1-4)[Fuc(a1-3)]GlcNAc(b1-2)Man(a1-6)]Man(b1-4)GlcNAc(b1-4)[Fuc(a1-6)]GlcNAc
Method in brief: as §1

[5] = molecular target: Fuc(a1-2)Gal(b1-4)[Fuc(a1-3)]GlcNAc(b1-3)Gal(b1-4)[Fuc(a1-3)]GlcNAc
Method in brief: as §1

[6] = molecular target: Fuc(a1-2)Gal(b1-4)[Fuc(a1-3)]GlcNAc(b1-3)GalNAc
Method in brief: as §1

[7] = molecular target: Fuc(a1-2)Gal6S(b1-3)GlcNAc6S
Method in brief: as §1

[8] = molecular target: Fuc(a1-2)[Gal(a1-3)]Gal(b1-4)GlcNAc(b1-3)GalNAc
Method in brief: as §1

[9] = molecular target: Fuc(a1-2)[Gal(a1-3)]Gal(b1-4)GlcNAc(b1-6)GalNAc
Method in brief: as §1

[10] = molecular target: Fuc(a1-2)[GalNAc(a1-3)]Gal(b1-3)GlcNAc(b1-3)GalNAc
Method in brief: as §1

[11] = molecular target: Fuc(a1-2)[GalNAc(a1-3)]Gal(b1-4)GlcNAc(b1-3)Gal(b1-4)GlcNAc
Method in brief: as §1

[12] = molecular target: Fuc(a1-2)[GalNAc(a1-3)]Gal(b1-4)GlcNAc(b1-3)[Fuc(a1-2)[GalNAc(a1-3)]Gal(b1-4)GlcNAc(b1-6)]GalNAc
Method in brief: as §1

Fuc(b1-3)GlcNAc = molecular target: Fuc(b1-3)GlcNAc
Method in brief: as §1

Gal(a1-3)Gal(b1-3)GlcNAc = molecular target: Gal(a1-3)Gal(b1-3)GlcNAc
Method in brief: as §1

[13] = molecular target: Gal(a1-3)Gal(b1-3)[Fuc(a1-4)]GlcNAc(b1-2)Man(a1-3)[Gal(a1-3)Gal(b1-3)[Fuc(a1-4)]GlcNAc(b1-2)Man(a1-6)]Man(b1-4)GlcNAc(b1-4)GlcNAc
Method in brief: as §1

Gal(a1-3)Gal(b1-4)GlcNAc = molecular target: Gal(a1-3)Gal(b1-4)GlcNAc
Method in brief: as §1

[14] = molecular target: Gal(a1-4)Gal(b1-4)GlcNAc(b1-3)Gal(b1-4)Glc
Method in brief: as §1

[15] = molecular target: Gal(b1-3)Gal(b1-4)GlcNAc(b1-2)Man(a1-3)[Gal(b1-3)Gal(b1-4)GlcNAc(b1-2)Man(a1-6)]Man(b1-4)GlcNAc(b1-4)GlcNAc
Method in brief: as §1

Gal(b1-3)GalNAc = molecular target: Gal(b1-3)GalNAc
Method in brief: as §1

[16] = molecular target: Gal(b1-3)GalNAc(b1-3)Gal(a1-4)Gal(b1-4)Glc
Method in brief: as §1

Gal(b1-4)Glc6S = molecular target: Gal(b1-4)Glc6S
Method in brief: as §1

[17] = molecular target: Gal(b1-4)GlcNAc(b1-2)[Gal(b1-4)GlcNAc(b1-4)]Man(a1-3)[GlcNAc(b1-4)][Gal(b1-4)GlcNAc(b1-2)Man(a1-6)]Man(b1-4)GlcNAc(b1-4)GlcNAc
Method in brief: as §1

[18] = molecular target: Gal(b1-4)GlcNAc(b1-3)Gal(b1-4)GlcNAc(b1-2)[Gal(b1-4)GlcNAc(b1-3)Gal(b1-4)GlcNAc(b1-6)]Man(a1-6)[Gal(b1-4)GlcNAc(b1-3)Gal(b1-4)GlcNAc(b1-2)Man(a1-3)]Man(b1-4)GlcNAc(b1-4)[Fuc(a1-6)]GlcNAc
Method in brief: as §1

[19] = molecular target: Gal(b1-4)GlcNAc(b1-3)Gal(b1-4)GlcNAc(b1-3)Gal(b1-4)GlcNAc(b1-2)[Gal(b1-4)GlcNAc(b1-3)Gal(b1-4)GlcNAc(b1-3)Gal(b1-4)GlcNAc(b1-6)]Man(a1-6)[Gal(b1-4)GlcNAc(b1-3)Gal(b1-4)GlcNAc(b1-3)Gal(b1-4)GlcNAc(b1-2)Man(a1-3)]Man(b1-4)GlcNAc(b1-4)[Fuc(a1-6)]GlcNAc
Method in brief: as §1

[20] = molecular target: Gal(b1-4)GlcNAc(b1-3)Gal(b1-4)GlcNAc(b1-3)Gal(b1-4)GlcNAc(b1-3)Gal(b1-4)GlcNAc(b1-3)Gal(b1-4)GlcNAc(b1-2)Man(a1-3)[Gal(b1-4)GlcNAc(b1-3)Gal(b1-4)GlcNAc(b1-3)Gal(b1-4)GlcNAc(b1-3)Gal(b1-4)GlcNAc(b1-3)Gal(b1-4)GlcNAc(b1-2)Man(a1-6)]Man(b1-4)GlcNAc(b1-4)GlcNAc
Method in brief: as §1

[21] = molecular target: Gal(b1-4)GlcNAc(b1-3)Gal(b1-4)GlcNAc(b1-6)[Gal(b1-3)]GalNAc
Method in brief: as §1

Gal3S(b1-3)GalNAc = molecular target: Gal3S(b1-3)GalNAc
Method in brief: as §1

Gal3S(b1-4)Glc6S = molecular target: Gal3S(b1-4)Glc6S
Method in brief: as §1

[22] = molecular target: Gal3S(b1-4)[Fuc(a1-3)]GlcNAc
Method in brief: as §1

Gal4S(b1-4)GlcNAc = molecular target: Gal4S(b1-4)GlcNAc
Method in brief: as §1

B1: Gal 10 (Homo sapiens), Q05315 (protein)
chain: MSLLPVPYTEAASLSTGSTVTIKGRPLVCFLNEPYLQVDFHTEMKEESDIVFHFQVCFGRRVVMNSREYGAWKQQVESKNMPFQDGQEFELSISVLPDKYQVMVNGQSSYTFDHRIKPEAVKMVQVWRDISLTKFNVSYLKR
[1]
  glycan array binding signal (z-score): 0.078
[2]
  glycan array binding signal (z-score): 0.81
[3]
  glycan array binding signal (z-score): -0.692
[4]
  glycan array binding signal (z-score): -0.642
[5]
  glycan array binding signal (z-score): -1.35
[6]
  glycan array binding signal (z-score): 2.13
[7]
  glycan array binding signal (z-score): 0.571
[8]
  glycan array binding signal (z-score): -0.339
[9]
  glycan array binding signal (z-score): 1.28
[10]
  glycan array binding signal (z-score): 0.64
[11]
  glycan array binding signal (z-score): -0.116
[12]
  glycan array binding signal (z-score): 3.88
Fuc(b1-3)GlcNAc
  glycan array binding signal (z-score): 0.585
Gal(a1-3)Gal(b1-3)GlcNAc
  glycan array binding signal (z-score): -0.317
[13]
  glycan array binding signal (z-score): 0.703
Gal(a1-3)Gal(b1-4)GlcNAc
  glycan array binding signal (z-score): 0.105
[14]
  glycan array binding signal (z-score): -0.109
[15]
  glycan array binding signal (z-score): -0.754
Gal(b1-3)GalNAc
  glycan array binding signal (z-score): 0.117
[16]
  glycan array binding signal (z-score): -0.196
Gal(b1-4)Glc6S
  glycan array binding signal (z-score): -0.347
[17]
  glycan array binding signal (z-score): -0.708
[18]
  glycan array binding signal (z-score): 2.23
[19]
  glycan array binding signal (z-score): 5.64
[20]
  glycan array binding signal (z-score): 3.23
[21]
  glycan array binding signal (z-score): 3.3
Gal3S(b1-3)GalNAc
  glycan array binding signal (z-score): -0.157
Gal3S(b1-4)Glc6S
  glycan array binding signal (z-score): 0.08
[22]
  glycan array binding signal (z-score): -0.495
Gal4S(b1-4)GlcNAc
  glycan array binding signal (z-score): -0.269
